From PubChem BioAssay AID1159580 (chemical genetic matrix, 2015)
In all, about 5,500 compounds went through this assay and about 2,000 (36%) were called active. Not shown: some 18% with an inconclusive outcome. No stated cut-off is given here; in the data, active means normalized growth mostly below about 0.91 (no sharp cut-off); inconclusive means no clear call, values can overlap the other calls; inactive means mostly above about 0.92. The list shows a part of the results.

Experiment: chemical genetic growth profiling, strain panel (AID 1159580);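 further: tested at 20 µM; growth read once vehicle control cultures reached saturation at 30 °C; 1 = growth at the plate median or of vehicle wells; lower values mean less growth of the strain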
Details: growth OD

Measured: normalized growth

O=c1cccc2n1CC1CC2CN2CCCC[C@@H]12 (stereo not given in full)
inactive: S. cerevisiae deletion strains, locus YJR043C, strain POL32, hits give low values 0.982 | S. cerevisiae deletion strains, locus YJR066W, strain TOR1, hits give low values 0.98 | S. cerevisiae deletion strains, locus YJR075W, strain HOC1, hits give low values 0.986 | S. cerevisiae deletion strains, locus YKL009W, strain mrt4, hits give low values 0.977 | S. cerevisiae deletion strains, locus YKL068W, hits give low values 0.983 | S. cerevisiae deletion strains, locus YKL085W, strain MDH1 (second series), hits give low values 0.986 | S. cerevisiae deletion strains, locus YKL085W, strain MDH1, hits give low values 0.986 | S. cerevisiae deletion strains, locus YKL160W, strain elf1, hits give low values 0.996 | S. cerevisiae deletion strains, locus YKR001C, strain vps1, hits give low values 1 | S. cerevisiae deletion strains, locus YKR026C, strain gcn3, hits give low values 0.965 | S. cerevisiae deletion strains, locus YKR091W, strain srl3, hits give low values 0.978 | S. cerevisiae deletion strains, locus YLL001W, strain dnm1, hits give low values 0.987 | S. cerevisiae deletion strains, locus YLL026W, hits give low values 0.976 | S. cerevisiae deletion strains, locus YLL041C, strain sdh2, hits give low values 0.98 | S. cerevisiae deletion strains, locus YLR027C, strain aat2, hits give low values 0.984 | S. cerevisiae deletion strains, locus YLR039C, strain RIC1, hits give low values 1 | S. cerevisiae deletion strains, locus YLR058C, strain SHM2, hits give low values 0.978 | S. cerevisiae deletion strains, locus YLR102C, strain apc9, hits give low values 0.982 | S. cerevisiae deletion strains, locus YLR113W, strain HOG1, hits give low values 0.985 | S. cerevisiae deletion strains, locus YLR221C, strain rsa3, hits give low values 1 | S. cerevisiae deletion strains, locus YLR258W, strain gsy2, hits give low values 0.978 | S. cerevisiae deletion strains, locus YLR262C, strain YPT6 (second series), hits give low values 1.01 | S. cerevisiae deletion strains, locus YLR262C, strain YPT6, hits give low values 0.955 | S. cerevisiae deletion strains, locus YLR268W, strain sec22, hits give low values 1.03 | S. cerevisiae deletion strains, locus YLR320W, strain mms22, hits give low values 0.974 | S. cerevisiae deletion strains, locus YLR330W, strain CHS5, hits give low values 0.997 | S. cerevisiae deletion strains, locus YLR342W, strain FKS1 (second series), hits give low values 1.01 | S. cerevisiae deletion strains, locus YLR342W, strain FKS1, hits give low values 0.975 | S. cerevisiae deletion strains, locus YLR357W, strain rsc2, hits give low values 0.943 | S. cerevisiae deletion strains, locus YLR370C, strain arc18, hits give low values 0.989 | S. cerevisiae deletion strains, locus YLR371W, strain rom2, hits give low values 0.977 | S. cerevisiae deletion strains, locus YLR384C, strain iki3, hits give low values 0.976 | S. cerevisiae deletion strains, locus YLR418C, strain cdc73, hits give low values 0.957 | S. cerevisiae deletion strains, locus YML016C, strain PPZ1, hits give low values 0.991 | S. cerevisiae deletion strains, locus YML032C, strain rad52, hits give low values 0.987 | S. cerevisiae deletion strains, locus YML120C, strain ndi1, hits give low values 1.02 | S. cerevisiae deletion strains, locus YML124C, strain tub3, hits give low values 0.978 | S. cerevisiae deletion strains, locus YMR058W, strain fet3, hits give low values 0.987 | S. cerevisiae deletion strains, locus YMR078C, strain ctf18, hits give low values 0.98 | S. cerevisiae deletion strains, locus YMR125W, strain sto1, hits give low values 0.944 | S. cerevisiae deletion strains, locus YMR129W, hits give low values 0.987 | S. cerevisiae deletion strains, locus YMR205C, strain PFK2, hits give low values 0.928 | S. cerevisiae deletion strains, locus YMR223W, strain ubp8, hits give low values 0.958 | S. cerevisiae deletion strains, locus YMR231W, strain pep5, hits give low values 0.98 | S. cerevisiae deletion strains, locus YMR263W, strain SAP30, hits give low values 0.981 | S. cerevisiae deletion strains, locus YMR307W, strain GAS1, hits give low values 1.04 | S. cerevisiae deletion strains, locus YNL067W, strain RPL9B, hits give low values 0.989 | S. cerevisiae deletion strains, locus YNL071W, strain lat1, hits give low values 0.994 | S. cerevisiae deletion strains, locus YNL153C, strain GIM3, hits give low values 0.993 | S. cerevisiae deletion strains, locus YNL183C, strain NPR1, hits give low values 0.993 | S. cerevisiae deletion strains, locus YNL209W, strain ssb2, hits give low values 0.984 | S. cerevisiae deletion strains, locus YNL233W, strain BNI4, hits give low values 1 | S. cerevisiae deletion strains, locus YNL248C, strain rpa49, hits give low values 1.01 | S. cerevisiae deletion strains, locus YNL250W, strain rad50, hits give low values 0.967 | S. cerevisiae deletion strains, locus YNL271C, strain bni1, hits give low values 0.996 | S. cerevisiae deletion strains, locus YNL298W, strain CLA4, hits give low values 0.986 | S. cerevisiae deletion strains, locus YNL307C, strain MCK1, hits give low values 0.981 | S. cerevisiae deletion strains, locus YNL322C, strain KRE1 (second series), hits give low values 0.976 | S. cerevisiae deletion strains, locus YNR049C, strain mso1, hits give low values 0.974 | S. cerevisiae deletion strains, locus YNR052C, strain pop2, hits give low values 0.979 | S. cerevisiae deletion strains, locus YOL006C, strain TOP1, hits give low values 1.04 | S. cerevisiae deletion strains, locus YOL012C, strain htz1 0.724 | S. cerevisiae deletion strains, locus YOL147C, strain pex11, hits give low values 0.98 | S. cerevisiae deletion strains, locus YOR001W, strain rrp6, hits give low values 0.993 | S. cerevisiae deletion strains, locus YOR061W, strain CKA2, hits give low values 0.962 | S. cerevisiae deletion strains, locus YOR069W, strain VPS5, hits give low values 0.999 | S. cerevisiae deletion strains, locus YOR070C, strain gyp1, hits give low values 0.99 | S. cerevisiae deletion strains, locus YOR080W, strain dia2, hits give low values 0.971 | S. cerevisiae deletion strains, locus YOR083W, strain WHI5, hits give low values 1.02 | S. cerevisiae deletion strains, locus YOR106W, strain vam3, hits give low values 0.985 | S. cerevisiae deletion strains, locus YOR136W, strain idh2, hits give low values 0.973 | S. cerevisiae deletion strains, locus YOR144C, strain elg1, hits give low values 0.976 | S. cerevisiae deletion strains, locus YOR184W, strain ser1, hits give low values 0.973 | S. cerevisiae deletion strains, locus YOR231W, strain MKK1, hits give low values 1.03 | S. cerevisiae deletion strains, locus YOR265W, strain rbl2, hits give low values 0.968 | S. cerevisiae deletion strains, locus YOR270C, strain vph1, hits give low values 0.987 | S. cerevisiae deletion strains, locus YOR290C, strain snf2, hits give low values 0.951 | S. cerevisiae deletion strains, locus YOR316C, strain cot1, hits give low values 0.976 | S. cerevisiae deletion strains, locus YPL051W, strain arl3, hits give low values 1 | S. cerevisiae deletion strains, locus YPL078C, strain atp4, hits give low values 0.999 | S. cerevisiae deletion strains, locus YPL106C, strain sse1, hits give low values 0.927 | S. cerevisiae deletion strains, locus YPL240C, strain hsp82, hits give low values 0.994 | S. cerevisiae deletion strains, locus YPL241C, strain CIN2, hits give low values 0.994 | S. cerevisiae deletion strains, locus YPL256C, strain CLN2, hits give low values 1.01 | S. cerevisiae deletion strains, locus YPR119W, strain clb2, hits give low values 0.976 | S. cerevisiae deletion strains, locus YPR141C, strain kar3, hits give low values 0.97 | S. cerevisiae deletion strains, locus YPR163C, strain tif3, hits give low values 0.973 | S. cerevisiae deletion strains, locus YPR167C, strain met16, hits give low values 0.973 | S. cerevisiae deletion strains, strain wtn01, hits give low values 1.04 | S. cerevisiae strains, strain wild type, hits give low values 1
